Test results taken from PubChem BioAssay AID1159580 (chemical genetic matrix, 2015).
Where “and” joins values, the source holds several entries; their conditions need not be identical. Identical values can stand only once. About 2,000 (36%) of roughly 5,500 compounds were called active. Roughly 18% stayed inconclusive and do not appear here. Cut-off read from the data, not from the text of the source: active = normalized growth mostly below about 0.91 (no sharp cut-off); inconclusive = no clear call, values can overlap the other calls; inactive = mostly above about 0.92. Some of the results follow.

Test: chemical genetic growth profiling, strain panel (AID 1159580);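 note: tested at 20 µM; growth read once vehicle control cultures reached saturation at 30 °C; 1 = growth at the plate median or of vehicle wells; lower values mean less growth of the strain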
Details: S. cerevisiae deletion strains, growth OD

Measured: normalized growth

CC(C)(S)[C@@H](N)C(=O)O
inactive: locus YAL013W, strain DEP1, stronger effect = lower value 1.02 | locus YAL021C, strain ccr4, stronger effect = lower value 1.01 | locus YAL026C, strain drs2, stronger effect = lower value 1.01 | locus YAL030W, strain snc1, stronger effect = lower value 1.01 | locus YBL061C, strain skt5, stronger effect = lower value 1 | locus YBR009C, strain hhf1, stronger effect = lower value 0.992 | locus YBR021W, strain FUR4, stronger effect = lower value 1.03 | locus YBR023C, strain chs3, stronger effect = lower value 1.01 | locus YBR171W, strain sec66, stronger effect = lower value 1.01 | locus YBR229C, strain ROT2, stronger effect = lower value 1.01 | locus YBR231C, strain swc5, stronger effect = lower value 1 | locus YBR279W, strain paf1, stronger effect = lower value 0.997 | locus YCL011C, strain gbp2, stronger effect = lower value 1 | locus YCL016C, strain dcc1, stronger effect = lower value 1 | locus YCL029C, strain bik1, stronger effect = lower value 0.991 | locus YCL061C, strain MRC1, stronger effect = lower value 1.01 | locus YCL069W, strain vba3, stronger effect = lower value 0.993 | locus YCR088W, strain abp1, stronger effect = lower value 1.01 | locus YDL005C, strain med2, stronger effect = lower value 0.995 | locus YDL035C, strain GPR1, stronger effect = lower value 1.01 | locus YDL040C, strain nat1, stronger effect = lower value 1 | locus YDL074C, strain BRE1, stronger effect = lower value 1.03 | locus YDL101C, strain DUN1, stronger effect = lower value 1.03 | locus YDL134C, strain PPH21, stronger effect = lower value 1.01 | locus YDL185W, strain tfp1, stronger effect = lower value 0.988 | locus YDL192W, strain arf1, stronger effect = lower value 0.984 | locus YDR001C, strain nth1, stronger effect = lower value 1 | locus YDR069C, strain doa4, stronger effect = lower value 0.997 | locus YDR101C, strain arx1, stronger effect = lower value 0.986 | locus YDR137W, strain rgp1, stronger effect = lower value 1.05 | locus YDR150W, strain NUM1, stronger effect = lower value 1.01 | locus YDR159W, strain sac3, stronger effect = lower value 0.994 | locus YDR162C, strain NBP2, stronger effect = lower value 1 | locus YDR195W, strain ref2 0.997 | locus YDR297W, strain sur2, stronger effect = lower value 1.01 | locus YDR318W, strain mcm21, stronger effect = lower value 0.994 | locus YDR334W, strain swr1, stronger effect = lower value 1.01 | locus YDR335W, strain msn5, stronger effect = lower value 0.986 | locus YDR388W, stronger effect = lower value 0.991 | locus YDR392W, strain spt3, stronger effect = lower value 0.96 | locus YDR502C, strain sam2, stronger effect = lower value 0.996 | locus YEL003W, strain gim4, stronger effect = lower value 0.995 | locus YEL037C, strain rad23, stronger effect = lower value 1 | locus YEL061C, strain CIN8 (second series), stronger effect = lower value 0.995 | locus YEL061C, strain CIN8, stronger effect = lower value 1.01 | locus YER015W, strain faa2, stronger effect = lower value 1.01 | locus YER016W, strain bim1, stronger effect = lower value 0.994 | locus YER110C, stronger effect = lower value 0.989 | locus YER111C, strain swi4, stronger effect = lower value 1.01 | locus YER155C, strain BEM2 (second series), stronger effect = lower value 0.985 | locus YER155C, strain BEM2, stronger effect = lower value 1.01 | locus YER167W, strain BCK2, stronger effect = lower value 1.01 | locus YFR010W, strain ubp6, stronger effect = lower value 0.998 | locus YGL078C, strain dbp3, stronger effect = lower value 0.991 | locus YGL086W, strain mad1, stronger effect = lower value 0.995 | locus YGL167C, strain pmr1, stronger effect = lower value 1 | locus YGL173C, strain kem1, stronger effect = lower value 1 | locus YGL227W, strain vid30, stronger effect = lower value 0.992 | locus YGL240W, strain doc1, stronger effect = lower value 1.01 | locus YGL248W, strain PDE1, stronger effect = lower value 1.02 | locus YGL253W, strain hxk2, stronger effect = lower value 0.993 | locus YGR135W, strain pre9, stronger effect = lower value 0.989 | locus YGR252W, strain gcn5, stronger effect = lower value 1.01 | locus YHR013C, strain ard1, stronger effect = lower value 1 | locus YHR027C, strain rpn1, stronger effect = lower value 1.03 | locus YHR030C, strain SLT2, stronger effect = lower value 1.01 and 0.999 | locus YHR079C, strain IRE1 (second series), stronger effect = lower value 0.987 | locus YHR079C, strain IRE1, stronger effect = lower value 0.982 | locus YHR094C, strain hxt1, stronger effect = lower value 0.986 | locus YHR129C, strain ARP1, stronger effect = lower value 1.01 | locus YHR142W, strain chs7, stronger effect = lower value 1.01 | locus YHR200W, strain rpn10, stronger effect = lower value 1 | locus YIL066C, strain RNR3, stronger effect = lower value 1.01 | locus YIL073C, strain SPO22, stronger effect = lower value 0.975 | locus YIL125W, strain kgd1, stronger effect = lower value 0.997 | locus YIR030C, strain dcg1, stronger effect = lower value 0.989 | locus YJL092W, strain hpr5, stronger effect = lower value 1 | locus YJL095W, strain BCK1 (second series), stronger effect = lower value 1 | locus YJL095W, strain BCK1, stronger effect = lower value 1.05 and 1 | locus YJL115W, strain asf1, stronger effect = lower value 0.995 | locus YJL129C, strain trk1, stronger effect = lower value 0.987 | locus YJL134W, strain LCB3, stronger effect = lower value 1.01 | locus YJL154C, strain vps35, stronger effect = lower value 0.994 | locus YJL164C, strain tpk1, stronger effect = lower value 1.01 | locus YJL166W, strain qcr8, stronger effect = lower value 1.01 | locus YJL168C, strain set2, stronger effect = lower value 0.999 | locus YJL187C, strain SWE1 (second series), stronger effect = lower value 1.01 | locus YJL187C, strain SWE1, stronger effect = lower value 1
